± gives the standard deviation of the averaged measurements.
Columns and labels:
Conditions in all cases: concentration: 10 µM; 24 h
HCC1569 [1] = assay: cell number relative to DMSO (% of DMSO); higher = more cells (less growth inhibition / toxicity)
Procedure, shortened: (§1)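 Cells were seeded at 800 per well in 384-well plates with RPMI containing 10% FBS; both HCC1569 and TDF lines were used. Compounds were added at 10 µM for 24 h at 37 °C, in triplicate, before fixation in 3.7% formaldehyde and staining with a rabbit anti-H1.0 antibody, an AlexaFluor 647 secondary and DAPI. H1.0 nuclear intensity or cell number is reported as percent of the plate control using the median of replicates, and HCC1569 values were smoothed for positional effects.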

TDF [2] = assay: as above
Procedure, shortened: as §1

TDF [3] = assay: H1.0 immunofluorescence intensity relative to DMSO (% of DMSO); higher = stronger H1.0 induction, active = 120 or more
Procedure, shortened: as §1

HCC1569 [4] = assay: H1.0 immunofluorescence intensity relative to DMSO (% of DMSO); higher = stronger H1.0 induction, active = 140 or more
Procedure, shortened: as §1
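Wherever H1.0 immunofluorescence intensity relative to DMSO is given: TDF is a line of transformed human dermal fibroblasts of mesenchymal origin.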
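Wherever cell number relative to DMSO is given: TDF denotes transformed human dermal fibroblasts of mesenchymal origin.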

SMILES | cell number (HCC1569 [1]) | cell number (TDF [2]) | H1.0 immunofluorescence intensity (TDF [3]) | H1.0 immunofluorescence intensity (HCC1569 [4])
COC12CC(COC(=O)c3cncc(Br)c3)CN(C)C1Cc1cn(C)c3cccc2c13 (stereo not given) [Nicergoline] | 104 | 102 | 92.9 (inactive) | 102 (inactive)
C=CCN1CC(C(=O)N(CCCN(C)C)C(=O)NCC)CC2c3cccc4[nH]cc(c34)CC21 (stereo not given) [Cabergoline] | 109 | 102 | 96.1 (inactive) | 102 (inactive)
CC(C)C1(NC(=O)C2CC3c4cccc5[nH]cc(c45)CC3N(C)C2)OC2(O)C3CCCN3C(=O)C(Cc3ccccc3)N2C1=O.CS(=O)(=O)O (stereo not given) [Dihydroergocristine methanesulfonate] | 91.8 | 109 | 106 (inactive) | 126 (inactive)
COc1ccc2c(c1)[nH]c1c(C)nccc12 [Harmine] | 87.2 ± 2.5 | 94.9 ± 3.2 | 99.7 (inactive) | 106 (inactive)
CC(C)N(CCC(C(N)=O)(c1ccccc1)c1ccccn1)C(C)C.O=P(O)(O)O (stereo not given) [Disopyramide phosphate] | 106 | 105 | 97.6 (inactive) | 94.1 (inactive)
C[N+]1(C)C2CC(OC(=O)C(CO)c3ccccc3)CC1C1OC12.[Br-] (single isomer, unassigned; (-)) [(-)-Scopolamine methyl bromide] | 104 | 98.8 | 95.7 (inactive) | 101 (inactive)
CCCN(CCC)CCc1c[nH]c2ccc(C(N)=O)cc12.O=C(O)C=CC(=O)O [N,N-Dipropyl-5-carboxamidotryptamine maleate] | 99.4 | 104 | 97 (inactive) | 98.9 (inactive)
CC1CCC2C(C)C3C(CC4C5CCC6CC(O)CCC6(C)C5CCC43C)N2C1 (stereo not given) [Demissidine] | 97.9 | 92.2 | 102 (inactive) | 92.6 (inactive)
NC(=NCCCC(N)C(=O)O)N[N+](=O)[O-] [NG-Nitro-L-arginine] | 104 | 96.7 | 89.6 (inactive) | 90 (inactive)
CCCCCCCCCCCCCC(=O)OC1C(C)C2(O)C(C=C(CO)CC3(O)C(=O)C(C)=CC32)C2C(C)(C)C12OC(C)=O (stereo not drawn) [4alpha-Phorbol-12-myristate-13-acetate] | 98.4 | 111 | 95.6 (inactive) | 108 (inactive)
Nc1ccncc1 [4-Aminopyridine] | 101 | 103 | 95.3 (inactive) | 88 (inactive)
Cc1cc(C(=O)CN2CCCC2)c(C)n1-c1ccc(F)cc1 | 99 | 102 | 99.9 (inactive) | 94.1 (inactive)
CCCCCC=CCC(C=CC=CCC=CCCCC(=O)O)OO (stereo not given) | 102 | 101 | 102 (inactive) | 99.8 (inactive)
CN1CCC2(CCN3CCc4c(oc5ccccc45)C3C2)N(C)C1=O.Cl (stereo not given) | 102 | 91 | 95 (inactive) | 110 (inactive)
Cc1ncc(CNC(=O)N(CCCl)N=O)c(N)n1.Cl [Nimustine hydrochloride] | 97.8 | 64.7 | 104 (inactive) | 94.4 (inactive)
CC(C)C1C(=O)OC2CCN3CC=C(COC(=O)C(C)(O)C1(C)O)C23 (stereo not given) [Trichodesmine] | 99.6 | 103 | 93.2 (inactive) | 89.8 (inactive)
COc1cc2c3cc1Oc1c(OO)c(OC)cc4c1C(Cc1ccc(cc1)Oc1cc(ccc1O)CC3N(C)CC2)N(C)CC4.O=S(=O)(O)O (stereo not given) [Oxyacanthine sulfate] | 55.6 | 11.7 | 186 (active) | 148 (active)
CCCCCCCCCCCCCC(=O)OC1C(C)C2(O)C(C=C(CO)CC3(O)C(=O)C(C)=CC32)C2C(C)(C)C12OC(C)=O (stereo not given) [Phorbol 12-myristate 13-acetate] | 99 ± 4.3 | 74.6 ± 8.8 | 125 (active) | 125 (inactive)
COCC1OC(=O)c2coc3c2C1(C)C1=C(C3=O)C2CCC(=O)C2(C)CC1OC(C)=O (stereo not given) [Wortmannin] | 43.3 | 91.8 | 90.9 (inactive) | 140 (inactive)
CC(C)(C)c1cc(C=C(C#N)C#N)cc(C(C)(C)C)c1O [Tyrphostin A9] | 54.6 | 47 | 117 (inactive) | 87.7 (inactive)
CC(C)NC(C)Cc1ccc(I)cc1.Cl (stereo not given) [Iofetamine hydrochloride] | 105 | 113 | 91.5 (inactive) | 91.7 (inactive)
Br.CC1NCCc2cc(O)c(O)cc21 (stereo not given) | 100 | 93.9 | 105 (inactive) | 94.9 (inactive)
CC=C1CC(C)C(C)(O)C(=O)OCC2=CCN3CCC(OC1=O)C23 (stereo not given) [Senecionine] | 98.6 | 101 | 108 (inactive) | 91.8 (inactive)
Br.NCc1cc(=O)[nH]o1 [Muscimol hydrobromide] | 103 | 119 | 89.5 (inactive) | 91 (inactive)
C=C1C(C)C2C(Cc3ccccc3)NC(=O)C23OC(=O)C=CC(O)CCCC(C)CC=CC3C1O (stereo not given) [Cytochalasin B] | 95.1 | 63.7 | 125 (active) | 110 (inactive)

SMILES | cell number (HCC1569 [1]) | cell number (TDF [2]) | H1.0 immunofluorescence intensity (TDF [3]) | H1.0 immunofluorescence intensity (HCC1569 [4])
C[N+](C)(C)CC#CCN1CCCC1=O.[I-] [Oxotremorine methiodide] | 106 | 97 | 100 (inactive) | 98.8 (inactive)
CCCC(C)(COC(N)=O)COC(=O)NC(C)C (stereo not given) [Carisoprodol] | 97.4 | 90.8 | 99.6 (inactive) | 106 (inactive)
Br.NC1CCc2cc(O)c(O)cc2C1 (stereo not given) [6,7-ADTN hydrobromide] | 104 | 103 | 93.1 (inactive) | 92.4 (inactive)
CC(C)CC1C(=O)N2CCCC2C2(O)OC(NC(=O)C3C=C4c5cccc6[nH]c(Br)c(c56)CC4N(C)C3)(C(C)C)C(=O)N12.CS(=O)(=O)O (single isomer, unassigned; (+)) [(+)-Bromocriptine methanesulfonate] | 91.1 | 103 | 96.3 (inactive) | 108 (inactive)
CCn1cnc2c(Nc3cccc(Cl)c3)nc(NC3CCCCC3N)nc21.Cl (stereo not given) | 53 | 21.5 | 132 (active) | 101 (inactive)
COc1ccc(C(=O)c2c(C)n(CCN3CCOCC3)c3cc(I)ccc23)cc1 | 85.1 | 82.3 | 108 (inactive) | 128 (inactive)
CC12CCC3C(CC=C4CC(O)CCC43C)C1CCC2=O (stereo not given) [Dehydroepiandrosterone] | 105 | 107 | 99.7 (inactive) | 93.6 (inactive)
CCCCCC=CCC=CCC=CCC=CCCCC(=O)NC(C)CO [(R)-Methandamide] | 107 | 98.1 | 100 (inactive) | 100 (inactive)
CC(C)CC(NP(=O)([O-])OC1OC(C)C(O)C(O)C1O)C(=O)NC(Cc1c[nH]c2ccccc12)C(=O)[O-].[Na+].[Na+] (stereo not given) [Phosphoramidon disodium] | 99.6 | 110 | 90.6 (inactive) | 102 (inactive)
NCC1(CC(=O)O)CCCCC1 [Gabapentin] | 104 ± 4.7 | 108 ± 6.5 | 94.7 (inactive) | 93.5 (inactive)
COc1cc(C(=O)OC2CC3CCC(C2)N3C)ccc1O (stereo not given) [Fillalbin] | 101 | 93.9 | 98.2 (inactive) | 94.5 (inactive)
Br.CCCN(CCC)CCc1ccc(O)c(O)c1 [Dipropyldopamine hydrobromide] | 97.9 | 104 | 90.8 (inactive) | 100 (inactive)
Ic1ccccc1CNC1C2CCN(CC2)C1C(c1ccccc1)c1ccccc1.O=C(O)C(=O)O [L-703,606 oxalate] | 85.3 | 91.8 | 114 (inactive) | 128 (inactive)
COc1cc(C=C(C#N)C#N)cc(O)c1O [Tyrphostin AG 34] | 102 | 97.9 | 96.3 (inactive) | 114 (inactive)
COc1ccccc1CN[C@H]1C2CCN(CC2)[C@H]1C(c1ccccc1)c1ccccc1 | 95.3 | 97.3 | 105 (inactive) | 125 (inactive)
CC=C1CC(C)C(O)(CO)C(=O)OCC2=CCN3CCC(OC1=O)C23 (stereo not given) [Retrorsine] | 101 | 115 | 93.8 (inactive) | 90.4 (inactive)
CC(=O)OC1CC2CCC3C(CCC4(C)C3CC([N+]3(C)CCCCC3)C4OC(C)=O)C2(C)CC1[N+]1(C)CCCCC1.[Br-].[Br-] (stereo not given) [Pancuronium.2Br] | 100 | 92 | 93.9 (inactive) | 102 (inactive)
NC(CCP(=O)(O)O)C(=O)O (racemic) | 99.4 | 101 | 96.9 (inactive) | 91.1 (inactive)
CCCCc1ccc(C(=O)O)nc1 [Fusaric acid] | 105 | 110 | 90.2 (inactive) | 88.6 (inactive)
Cl.OCC1C(O)C(O)C2C(O)CCN12 (stereo not given) | 101 | 111 | 97 (inactive) | 97.5 (inactive)
CCn1cc(C(=O)O)c(=O)c2cc3c(cc21)OCO3 [Oxolinic acid] | 100 | 109 | 104 (inactive) | 101 (inactive)
COc1ccc(C(=O)OC2CC3CCC(C2)N3C)cc1OC (stereo not given) [Convolvamine] | 105 | 96.1 | 97.8 (inactive) | 90 (inactive)
CCCCCC(C=CC=CCCCCCCCCCC(=O)O)OO (stereo not given) | 111 | 92.8 | 94.4 (inactive) | 103 (inactive)
CCN1CC2(C)CCC(OC)C34C2C(OC(C)=O)C2(OCOC25CC(OC)C2CC3(O)C5C2OC)C14 (stereo not given) [Deltaline] | 105 | 104 | 98.2 (inactive) | 96.9 (inactive)
CNC(=O)Oc1ccc2c(c1)C1(C)CCN(C)C1N2C.CNC(=O)Oc1ccc2c(c1)C1(C)CCN(C)C1N2C.O=S(=O)(O)O (stereo not given) [Physostigmine sulfate] | 97.1 | 102 | 90.4 (inactive) | 106 (inactive)

Source: the supplement of paper PMC7156485
